Most compounds without a hit are left out; they make up all but 7% or so of the library.
BAZ2B block: BAZ2B (human) inhibition; actives 4.4% (n = 360,000); Potency, µM (doses to about 114 µM), for inactives: at the top dose activity change, negative = inhibition, most hits filed as inhibitors; AID 504333; Q9UIF8; AlphaScreen BAZ2B-H3K14Ac peptide displacement; note: potency is the fitted concentration of half-maximal effect; % is set by controls: 0 for no effect and ±100 for the full control effect; nearly all actives have a fitted effect of over 60% in size
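BAZ2B 50 nM plus b-H3(5-23)K14Ac 50 nM, PBS pH 7.4/0.01% Tween-20, 30 min RT; compound added (max 110 uM), 30 min RT; streptavidin donor/Ni-chelate acceptor beads 10 ug/mL final, 20 min dark; AlphaScreen read.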
HP1b chromo inh: blocks HP1-beta chromodomain binding to methylated histone tails | AlphaScreen HP1-beta / biotin-H3K9me3 peptide binding | Potency, µM (top dose mostly 114 µM), inactives show top-dose activity change, negative = inhibition, usual class: inhibitors | actives 0.56% (n = 390,000); note: potency is the fitted concentration of half-maximal effect; nearly all actives have a fitted effect of over 70% in size
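AlphaScreen: HP1-beta (50 nM) preformed 30 min with biotin-H3(1-18)K9me3 peptide (50 nM) in PBS pH 7.4, 0.01% Tween-20. Compound added for 30 min at RT, then streptavidin donor/nickel chelate acceptor beads (10 ug/mL) for 30 min.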
PLK1 PBD block: blocks phosphopeptide binding to human PLK1 polo-box domain; P53350; Plk1 PBD binding of FITC phosphopeptide, fluorescence polarization; Potency, µM, without a hit: max response, negative = inhibition, usual class: inhibitors; actives 2.8% (n = 360,000); AID 720504; note: potency is the fitted concentration of half-maximal effect; series mostly up to about 57 µM; % is set by controls: 0 for no effect and ±100 for the full control effect; nearly all actives have a fitted effect of over 65% in size
GCN5L2 inh: blocks human GCN5L2 histone acetyltransferase. AID 504327. Potency, µM (doses to about 58.9 µM), for inactives: top-dose activity change, negative = inhibition, actives largely listed as inhibitors. GCN5L2 HAT assay, ThioGlo1 CoA-SH fluorescence. actives 0.21% (n = 390,000). Q92830; note: potency is the fitted concentration of half-maximal effect; % is set by controls: 0 for no effect and ±100 for the full control effect
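Fluorescence readout, Ex340nm/Em540nm: ThioGlo1 (50uM final) reacts with free CoA thiol released as 20nM GCN5L2 acetylates H3(1-25) peptide (75uM) using acetyl-CoA (70uM). Compound and enzyme sat 15 min beforehand; 20 min room-temperature reaction.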
PI5P4K alpha inh: blocks human PI5P4K alpha kinase activity; PI5P4Kalpha enzyme, ADP-Glo luminescence, 60 min; hits give low values; P48426; actives 1.2% (n = 330,000); max response, %; active = max response of -50% or lower; inconclusive = between -30% and -50%; inactive = -30% or higher; note: value at the top dose of about 77 µM; % is set by controls: 0 for no effect and ±100 for the full control effect
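ADP-Glo luminescence end-point after a 60 min room-temperature kinase reaction. PI5P4Kalpha and substrate in HEPES pH 7.4 buffer with EGTA, 0.1% CHAPS and 5% DMSO; ATP at 5 microM final.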
JMJD2A Tudor: blocks the human JMJD2A Tudor domain; O75164; actives 4.4% (n = 390,000); Potency, µM (doses to about 114 µM), inactives show top-dose activity change, negative = inhibition, hits mostly inhibitors; AlphaScreen JMJD2A-Tudor / H3K4me3 peptide binding; AID 504339; note: potency is the fitted concentration of half-maximal effect; % is set by controls: 0 for no effect and ±100 for the full control effect; nearly all actives have a fitted effect of over 50% in size
* hit, by the source's call; ? = inconclusive; nt = no result shown; [ ] = dose if it differs, or a comment. Unless noted, calls come from the whole dose curve; as a rule, active = well fitted curve in the direction sought with a large enough effect; inconclusive = small, poorly fitted or top-dose-only effect, or another doubt; inactive = no such curve, though single readings can be large; an effect the other way counts as inactive or inconclusive.

SMILES	BAZ2B block	HP1b chromo inh	PLK1 PBD block	GCN5L2 inh	PI5P4K alpha inh	JMJD2A Tudor
CCOc1cccc(C=Nc2cc(C)cc(C)c2O)c1O	?	-22%	24µM*	-11%	-6	18µM*
CCCCOc1ccc(C2(C)NC(=O)NC2=O)cc1 (stereo not drawn)	-3%	17%	7.5µM*	-2%	-24	16µM*
CC1CCCN(S(=O)(=O)c2ccc3c(c2)C(C)(C)C(=O)N3C)C1 (stereo not drawn)	-1%	50%	-3%	28µM*	-1	-1%
CCCc1cc2c(-c3ccccc3)cc(=O)oc2cc1OCc1ccc(C(=O)O)o1	?	?	24µM*	?	-23	-20%[11.4 µM]
O=C(CSc1n[nH]c(=O)[nH]c1=O)N/N=C/C=C/c1ccccc1	-18%	17%[57 µM]	-2%	-4%	-12	-7%
CC1CCc2c(sc(N)c2C(N)=O)C1 (stereo not drawn)	-30%	-21%	27µM*	1%	nt	?
C=C1C(=O)CC2=C1[C@](Cc1ccc(F)cc1)(C(=O)OC)N(C(=O)c1ccccc1)C2	nt	nt	-12%	nt	-2	nt
CCc1ccc(CNC(=O)CN(c2ccc(C)cc2)S(=O)(=O)N(C)C)cc1	0%	37%	nt	2%	nt	-5%
Cc1cc(C)nc(NS(=O)(=O)c2ccc(N)cc2)n1	-14%	14%	-7%	-11%	-2	-12%
COc1ccc(Cl)cc1S(=O)(=O)N(C)CC(=O)N1CCOCC1	4%	1%	-21%	-3%	2	-8%
O=C(O)C(Cc1c[nH]c2ccccc12)NS(=O)(=O)c1cccc(Cl)c1Cl (stereo not drawn)	89µM*	16%	-14%	14%	1	-11%
CC(=O)N(Cc1cc(=O)[nH]c2ccccc12)c1ccc(C)cc1	12%	22%	1%	-5%	5	1%
Cc1ccc(C(=O)COC(=O)C2C3C=CC(C3)C2C(=O)OCC(=O)c2ccc(C)c(C)c2)cc1C (stereo not drawn)	14%	18%	-7%	0.79µM*	-4	14%
CCOC(=O)C1CCCN(C(=O)c2ccc3[nH]c4c(c3c2)CC(C)CC4)C1 (stereo not drawn)	50µM*	?	-6%	-2%	1	?
COc1cccc(C(=O)Nc2cc(-c3cn4cccnc4n3)ccc2C)c1OC	3%	18%[57 µM]	nt	3%	nt	-18%
CCc1nn2c(=O)cc(COC(=O)c3ccccc3NC(=O)COc3ccc(C)c(C)c3)nc2s1	-8%	32%	nt	-3%	nt	-2%
COc1ccc(Nc2ccc3cc(S(=O)(=O)N4CCCC4)ccc3n2)cc1OC	?	22%	nt	-9%	nt	?
CCOC(=O)C1=C(O)/C(=C/c2ccc(-c3ccccc3C(=O)O)o2)SC1=Nc1ccc(C)cc1	-36%	-15%	?	-17%	-99*	50µM*
CSc1nc2c(c(=O)[nH]c(=O)n2C)n1Cc1ccccc1Cl	-3%	17%	-14%	-9%	-8	-14%
COc1ccc(C(C#N)=C2C=C(Cl)C(=NO)C=C2Cl)cc1	nt	nt	21µM*	nt	-30	nt
COc1ccc(/C=N/N(Cc2ccccc2)c2ccccc2)cc1O	28µM*	40µM*	17µM*	-5%	-6	10µM*
CCN1C(=O)C2(c3ccccc31)c1c(oc3ccc(C)cc3c1=O)C(=O)N2CCCOC(C)C (stereo not drawn)	-1%	5%	nt	-1%	nt	-19%
CN1CCN(/N=C/c2c3ccccc3c(Cl)c3ccccc23)CC1	20µM*	?	-4%	0%	28	40µM*
Cc1ccc(C(=O)n2c(=S)nc3ccccn32)cc1	9%	nt	nt	-21%[0.501 µM]	nt	nt
CCC(C)NC(=O)C1c2ccccc2C(=O)N(c2ccc(OC)cc2)C1c1ccc(OC)cc1 (stereo not drawn)	3%	-9%	24µM*	-5%	-28	20µM*
SMILES	BAZ2B block	HP1b chromo inh	PLK1 PBD block	GCN5L2 inh	PI5P4K alpha inh	JMJD2A Tudor
O=C(Nc1cc(N2CCCCC2)ncn1)c1ccc(F)cc1	-20%	-7%	30µM*	-9%	-8	-19%
COC(=O)c1cc(C(=O)Nc2nnc(CC(C)(C)C)s2)cc([N+](=O)[O-])c1	-8%	?	19µM*	-2%	-7	-27%
CN(C)c1ccc(/C=N/OC(=O)Nc2ccccc2)cc1	71µM*	-6%	-1%	-7%	-4	-34%
Nc1nc(-c2ccccc2)c(-c2ccccc2)s1	2%[57.1 µM]	-31%	?	-9%	1	?
COCCCNCCOCCOc1ccccc1-c1ccccc1	50µM*	?	-9%	-2%	-16	2.5µM*
CCC(C)(C)c1nnc(NC(=O)C2CCN(C(=O)c3ccco3)CC2)s1	?	?	2.4µM*	-28%	?	35µM*
COC(=O)C[C@H]1C=C[C@H](NC(=O)Nc2ccccc2)[C@@H](CO)O1	nt	nt	-14%	nt	5	nt
Cc1ccc(S(=O)(=O)CCC(=O)c2ccc(F)cc2)cc1	8%	49%	11µM*	0%	3	-3%
CCOc1cccc(=O)c2c(C)n(-c3ccc(C(=O)O)cc3)c(C)c12	50µM*	?	-21%	-11%	-17	?
CCOc1ccc(CCNC(=O)COC(=O)c2nn(C)c(=O)c3ccccc23)cc1OCC	2%	29%	4%	-7%	3	7%
Cc1ccc(S(=O)(=O)N(C)C)cc1NC(=S)N1CCN(Cc2ccc3c(c2)OCO3)CC1	nt	14%	-10%	2%	4	-28%
CCOc1ccc(OCC)c(NC(=O)C2CCN(S(=O)(=O)c3cnc[nH]3)CC2)c1	10%	29%	?	-2%	-3	-26%
COC(=O)CC1(C(=O)OC)Nc2cc(Cl)c(Cl)cc2S(=O)(=O)N1O (stereo not drawn)	nt	nt	9.5µM*	nt	-3	nt
Cc1ccccc1NC(=O)c1cc(-c2ccco2)nc2ccccc12	nt	?	?	nt	?	20µM*
N#CC1=C(N)SC(N)=C(C#N)C1c1ccoc1	25µM*	nt	nt	?	nt	nt
C[C@H](CO)N1C[C@H](C)[C@@H](CN(C)S(=O)(=O)c2ccc(Oc3ccccc3)cc2)OCc2cnnn2CCCC1=O	nt	nt	-1%	nt	0	nt
Cc1ccc2nc(-c3ccncc3)c(Nc3ccc(C(C)C)cc3)n2c1	-11%	34%	nt	-17%	nt	-16%
Cc1cc(NC(=O)CN2CCN(c3cccc(Cl)c3)CC2)no1	-18%	16%	1%	-11%	-3	-14%
CCOC(=O)CC1=NN(c2ccccc2)C(=O)/C1=C\c1ccc(OC)cc1OC	11µM*	16µM*	2.7µM*	-6%	-4	14µM*
